Data published in PubChem BioAssay AID1159580 (chemical genetic matrix, 2015).
Values joined by “and” are separate entries in the source; they are usually repeats but may differ in a detail not shown here. Equal values may be shown once. About 2,000 (36%) of roughly 5,500 compounds were called active. Not shown: some 18% with an inconclusive outcome. Rule as the data show it: active = normalized growth mostly below about 0.91 (no sharp cut-off); inconclusive = no clear call, values can overlap the other calls; inactive = mostly above about 0.92. The list shows a part of the results.

Test: chemical genetic growth profiling, strain panel (AID 1159580);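 also: tested at 20 µM; growth read once vehicle control cultures reached saturation at 30 °C; 1 = growth at the plate median or of vehicle wells; lower values mean less growth of the strain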
Conditions: S. cerevisiae deletion strains, growth OD

Measured: normalized growth

Oc1cccc2cccnc12
0.165 (active) and 0.93 (inactive): locus YJL095W, strain BCK1, stronger effect = lower value
0.0533 (active) and 0.903 (inactive): locus YHR030C, strain SLT2, stronger effect = lower value
inactive: locus YHR079C, strain IRE1, stronger effect = lower value 0.908 | locus YJR066W, strain TOR1, stronger effect = lower value 0.871
active: locus YAL021C, strain ccr4, stronger effect = lower value 0.0769 | locus YAL026C, strain drs2, stronger effect = lower value 0.0625 | locus YAL030W, strain snc1, stronger effect = lower value 0.0718 | locus YBL061C, strain skt5, stronger effect = lower value 0.0722 | locus YBR009C, strain hhf1, stronger effect = lower value 0.0681 | locus YBR021W, strain FUR4, stronger effect = lower value 0.0928 | locus YBR023C, strain chs3, stronger effect = lower value 0.076 | locus YBR171W, strain sec66, stronger effect = lower value 0.076 | locus YBR229C, strain ROT2, stronger effect = lower value 0.0533 | locus YBR231C, strain swc5, stronger effect = lower value 0.0897 | locus YBR279W, strain paf1, stronger effect = lower value 0.0618 | locus YCL011C, strain gbp2, stronger effect = lower value 0.0567 | locus YCL016C, strain dcc1, stronger effect = lower value 0.229 | locus YCL029C, strain bik1, stronger effect = lower value 0.738 | locus YCL061C, strain MRC1, stronger effect = lower value 0.064 | locus YCL069W, strain vba3, stronger effect = lower value 0.0627 | locus YCR088W, strain abp1, stronger effect = lower value 0.0593 | locus YDL005C, strain med2, stronger effect = lower value 0.646 | locus YDL035C, strain GPR1, stronger effect = lower value 0.0493 | locus YDL040C, strain nat1, stronger effect = lower value 0.476 | locus YDL074C, strain BRE1, stronger effect = lower value 0.0979 | locus YDL101C, strain DUN1, stronger effect = lower value 0.869 | locus YDL134C, strain PPH21, stronger effect = lower value 0.0515 | locus YDL185W, strain tfp1, stronger effect = lower value 0.0598 | locus YDL192W, strain arf1, stronger effect = lower value 0.0601 | locus YDR001C, strain nth1, stronger effect = lower value 0.0574 | locus YDR069C, strain doa4, stronger effect = lower value 0.0712 | locus YDR101C, strain arx1, stronger effect = lower value 0.375 | locus YDR137W, strain rgp1, stronger effect = lower value 0.0843 | locus YDR159W, strain sac3, stronger effect = lower value 0.616 | locus YDR162C, strain NBP2, stronger effect = lower value 0.0547 | locus YDR195W, strain ref2 0.117 | locus YDR297W, strain sur2, stronger effect = lower value 0.0588 | locus YDR318W, strain mcm21, stronger effect = lower value 0.0646 | locus YDR334W, strain swr1, stronger effect = lower value 0.0621 | locus YDR335W, strain msn5, stronger effect = lower value 0.0595 | locus YDR388W, stronger effect = lower value 0.0582 | locus YDR392W, strain spt3, stronger effect = lower value 0.0932 | locus YDR502C, strain sam2, stronger effect = lower value 0.0651 | locus YEL003W, strain gim4, stronger effect = lower value 0.0548 | locus YEL037C, strain rad23, stronger effect = lower value 0.0582 | locus YEL061C, strain CIN8 (second series), stronger effect = lower value 0.0606 | locus YEL061C, strain CIN8, stronger effect = lower value 0.0683 | locus YER015W, strain faa2, stronger effect = lower value 0.0643 | locus YER016W, strain bim1, stronger effect = lower value 0.0729 | locus YER110C, stronger effect = lower value 0.107 | locus YER111C, strain swi4, stronger effect = lower value 0.0869 | locus YER155C, strain BEM2 (second series), stronger effect = lower value 0.0885 | locus YER155C, strain BEM2, stronger effect = lower value 0.503 | locus YER167W, strain BCK2, stronger effect = lower value 0.0575 | locus YFR010W, strain ubp6, stronger effect = lower value 0.0669 | locus YGL078C, strain dbp3, stronger effect = lower value 0.0567 | locus YGL086W, strain mad1, stronger effect = lower value 0.0544 | locus YGL167C, strain pmr1, stronger effect = lower value 0.113 | locus YGL173C, strain kem1, stronger effect = lower value 0.07 | locus YGL227W, strain vid30, stronger effect = lower value 0.0635 | locus YGL240W, strain doc1, stronger effect = lower value 0.0777 | locus YGL248W, strain PDE1, stronger effect = lower value 0.0532 | locus YGL253W, strain hxk2, stronger effect = lower value 0.0539 | locus YGR135W, strain pre9, stronger effect = lower value 0.0644 | locus YGR252W, strain gcn5, stronger effect = lower value 0.152 | locus YHR013C, strain ard1, stronger effect = lower value 0.105 | locus YHR027C, strain rpn1, stronger effect = lower value 0.0611 | locus YHR079C, strain IRE1 (second series), stronger effect = lower value 0.0905 | locus YHR094C, strain hxt1, stronger effect = lower value 0.0596 | locus YHR129C, strain ARP1, stronger effect = lower value 0.576 | locus YHR142W, strain chs7, stronger effect = lower value 0.0731 | locus YHR200W, strain rpn10, stronger effect = lower value 0.0598 | locus YIL066C, strain RNR3, stronger effect = lower value 0.156 | locus YIL073C, strain SPO22, stronger effect = lower value 0.0972 | locus YIL125W, strain kgd1, stronger effect = lower value 0.0587 | locus YIR030C, strain dcg1, stronger effect = lower value 0.0603 | locus YJL092W, strain hpr5, stronger effect = lower value 0.058 | locus YJL095W, strain BCK1 (second series), stronger effect = lower value 0.09 | locus YJL115W, strain asf1, stronger effect = lower value 0.0712 | locus YJL129C, strain trk1, stronger effect = lower value 0.0863 | locus YJL134W, strain LCB3, stronger effect = lower value 0.388 | locus YJL154C, strain vps35, stronger effect = lower value 0.0589 | locus YJL164C, strain tpk1, stronger effect = lower value 0.0791 | locus YJL166W, strain qcr8, stronger effect = lower value 0.0604 | locus YJL168C, strain set2, stronger effect = lower value 0.0577 | locus YJL187C, strain SWE1 (second series), stronger effect = lower value 0.057 | locus YJL187C, strain SWE1, stronger effect = lower value 0.101 | locus YJR043C, strain POL32, stronger effect = lower value 0.0576
